Laboratory results taken from PubChem BioAssay (NCATS).
Where “and” joins values, the source holds several entries; their conditions need not be identical. Equal entries are not always repeated. Records with an inconclusive call do not appear. Calls of active or inactive are those of the source. Calls follow the shape of the dose curve; as a rule, active = well fitted inhibition curve with a large enough effect; inconclusive = small, poorly fitted or top-dose-only effect; inactive = flat fitted curve, though single readings scatter.

Columns and labels:
[1] = Drug repurposing screens with cells derived from glioblastoma tumor samples (AID 1345199); conditions: GBM patient neurospheres viability, ATP luminescence, 48 h; also: nearly all actives have a fitted effect of over 40% in size
Summary of the method: (§1)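 Primary testing used CD133+ neurospheres from four GBM patients, seven concentrations, 48 h exposure and ATP-based viability; confirmation added three slower-growing patient lines.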

astro = control astrocytes; test: as above; conditions: viability, ATP luminescence, 48 h; series mostly up to 45.9 µM
Summary of the method: as §1

[2] = at 45.9 µM (top of the series), tumour line B
[3] = at 45.9 µM (top of the series), tumour line D
[4] = at 46 µM (top of the series), tumour line A
[5] = at 46.1 µM (top of the series), tumour line C
% is scaled to controls: 0 for no effect and ±100 for the full control effect.

NC[C@@H]1O[C@H](O[C@H]2[C@@H](O)[C@H](O[C@@H]3[C@@H](O)[C@H](N)C[C@H](N)[C@H]3O[C@H]3O[C@H](CO)[C@@H](O)[C@H](O)[C@H]3N)O[C@@H]2CO)[C@H](N)[C@@H](O)[C@@H]1O
inactive: activity, negative = cell killing [1, 2] -4.51% | activity, negative = cell killing [1, 3] -15.7% | activity, negative = cell killing [1, 4] -10.6% | activity, negative = cell killing [1, 5] -32.1% | Potency (astro)

CC(=O)OCC(=O)[C@@]1(O)CC[C@H]2[C@@H]3CCC4=CC(=O)CC[C@]4(C)C3=CC[C@@]21C
inactive: activity, negative = cell killing [1, 2] -7.95% | activity, negative = cell killing [1, 3] 3.12% | activity, negative = cell killing [1, 4] -15.3% | activity, negative = cell killing [1, 5] -8.95% | Potency (astro)

C=CC1=C(C(=O)O)N2C(=O)[C@@H](NC(=O)/C(=N\O)c3csc(N)n3)[C@H]2SC1 (stereo in doubt)
inactive: activity, negative = cell killing [1, 2] 5.66% and -6.14% | activity, negative = cell killing [1, 3] -12.1% and -17.4% | activity, negative = cell killing [1, 4] -18.5% | activity, negative = cell killing [1, 5] 20.4% and -9.47% | Potency (astro)

CC(=O)[O][Al][O]C(C)=O
inactive: activity, negative = cell killing [1, 2] -5.15% | activity, negative = cell killing [1, 3] -14.6% | activity, negative = cell killing [1, 4] -26.4% | activity, negative = cell killing [1, 5] -11.8% | Potency (astro)

O=P(O)(O)OC[C@H](O)CO
inactive: activity, negative = cell killing [1, 2] -8.89% | activity, negative = cell killing [1, 3] -11.2% | activity, negative = cell killing [1, 4] -27.1% | activity, negative = cell killing [1, 5] 21.9% | Potency (astro)

[O]=[Bi][O][Bi]=[O]
inactive: activity, negative = cell killing [1, 2] -6.82% | activity, negative = cell killing [1, 3] -2.13% | activity, negative = cell killing [1, 4] 1.51% | activity, negative = cell killing [1, 5] 0.751% | Potency (astro)

CCC(C(=O)NC(N)=O)c1ccccc1 (stereo not given)
inactive: activity, negative = cell killing [1, 2] -5.95% | activity, negative = cell killing [1, 3] -2.75% | activity, negative = cell killing [1, 4] -8.52% | activity, negative = cell killing [1, 5] -14.2% | Potency (astro)
